Sampled rows, rich in hits. Any-hit rate of the full collection: about 0.9%.
gsp agonist – qHTS for Agonist of gsp, the Etiologic Mutation Responsible for Fibrous Dysplasia/McCune-Albright Syndrome: qHTS; 340,000 tested, 0.13% active; gsp mutant cells, cAMP HTRF, 30 min; AID 624287, 2012; Potency, µM (series often up to 76.9 µM), for inactives: at the top dose activation (cAMP increase), most hits filed as activators; active = well fitted activation curve with a large enough effect; inconclusive = small, poorly fitted or top-dose-only effect, or another doubt; inactive = no such curve, though single readings can be large or run the other way; cell line not stated here;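 also: phosphodiesterase inhibitor Ro 20-1724 added with compounds to block cAMP breakdown; potency is read from the fitted curve at half-maximal effect; nearly all actives have a fitted effect of over 60% in size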
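Cells in DMEM/10% FBS with G418 were pretreated with compounds in DMSO plus […] (300 uM stock) for 30 min at 37C. cAMP was measured by HTRF (cAMP-d2 plus anti-cAMP antibody-K) after 30 min at room temperature.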
RXFP1 agonist – qHTS Assay for Agonists of the Relaxin Receptor RXFP1; Relaxin receptor 1 (Homo sapiens), Q9HBX9; HEK293T-RXFP1 cAMP TR-FRET, 30 min; response scale: percent of porcine relaxin response, buffer zero; Potency, µM (top dose mostly 57.5 µM), for the others: at the top dose activation, actives largely listed as activators; 370,000 tested, 0.3% active; AID 2676, 2010; active = well fitted activation curve with a large enough effect; inconclusive = small, poorly fitted or top-dose-only effect; also: potency is read from the fitted curve at half-maximal effect; % is scaled to controls: 0 for no effect and ±100 for the full control effect; nearly all actives have a fitted effect of over 60% in size
Target sequence (Q9HBX9 whole entry, looked up): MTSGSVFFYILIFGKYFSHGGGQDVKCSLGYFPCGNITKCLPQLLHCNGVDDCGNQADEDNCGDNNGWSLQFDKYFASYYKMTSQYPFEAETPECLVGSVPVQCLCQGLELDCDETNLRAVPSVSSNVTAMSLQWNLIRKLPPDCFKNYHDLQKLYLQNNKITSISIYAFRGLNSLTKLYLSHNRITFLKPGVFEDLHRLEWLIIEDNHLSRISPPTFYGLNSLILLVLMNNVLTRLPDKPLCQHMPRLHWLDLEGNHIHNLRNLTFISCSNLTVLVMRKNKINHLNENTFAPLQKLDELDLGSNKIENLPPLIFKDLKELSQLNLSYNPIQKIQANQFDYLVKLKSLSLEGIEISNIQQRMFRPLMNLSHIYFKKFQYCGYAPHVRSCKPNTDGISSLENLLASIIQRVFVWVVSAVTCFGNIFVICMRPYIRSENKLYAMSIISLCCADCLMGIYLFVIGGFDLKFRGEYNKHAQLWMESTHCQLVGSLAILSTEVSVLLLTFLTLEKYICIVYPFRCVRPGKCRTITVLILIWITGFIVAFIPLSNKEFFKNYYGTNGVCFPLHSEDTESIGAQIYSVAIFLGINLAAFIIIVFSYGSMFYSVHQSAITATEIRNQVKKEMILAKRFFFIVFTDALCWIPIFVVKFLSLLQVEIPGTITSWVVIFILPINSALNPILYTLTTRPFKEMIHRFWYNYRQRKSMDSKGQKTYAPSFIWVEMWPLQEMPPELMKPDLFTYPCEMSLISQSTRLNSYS
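Agonist response is measured as cAMP accumulation in an RXFP1-transfected HEK293T line under PDE4 inhibition. Values are scaled between buffer-only and 29 nM porcine relaxin, and EC50s come from standard Hill equation fits.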
gsp antagonist – qHTS for Antagonists of gsp, the Etiologic Mutation Responsible for Fibrous Dysplasia/McCune-Albright Syndrome: qHTS. gsp-mutant cells, cAMP HTRF, 30 min. Potency, µM (titrated, usually from 76.9 µM), without a hit: top-dose activity change, negative = inhibition, usual class: inhibitors. 340,000 tested, 0.4% active. AID 624288, 2012; calls by dose curve; cell line not stated here;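 also: intracellular cAMP measured with PDE inhibitor Ro 20-1724 present during compound exposure; potency is read from the fitted curve at half-maximal effect; % is scaled to controls: 0 for no effect and ±100 for the full control effect; nearly all actives have a fitted effect of over 65% in size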
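HTRF cAMP measurement after 30 min RT detection following 30 min, 37C compound treatment alongside […] (added as 300 uM solution) in G418-selected cells seeded at 2000/well and grown 16–24 h.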
RXFP1 antag – qHTS Assay for Antagonists of the Relaxin Receptor RXFP1 | HEK293-RXFP1, relaxin-stimulated cAMP HTRF, 30 min; stronger effect = lower value | activity change, negative = inhibition, % at 57.5 µM | 350,000 tested, 0.59% active | AID 1259400, 2018;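 active = activity change of -60% or lower, but not beyond a set lower limit; inconclusive = change between -60% and -40%, or beyond the set limit; inactive = change above -40%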; also: % is scaled to controls: 0 for no effect and ±100 for the full control effect
Starred values were filed as active, the others as inactive; ? = inconclusive; nt = no result shown; [ ] = another dose, or the depositor's remark.

SMILES	gsp agonist	RXFP1 agonist	gsp antagonist	RXFP1 antag
CCOc1ccc(CNS(=O)(=O)c2ccc3c(c2)CC(C)N3C(C)=O)cc1OC (configuration not stated)	nt	1%	nt	-4
CCn1ccc(NS(=O)(=O)c2ccc(N)cc2)nc1=O	nt	nt	nt	-16
Cn1cc(C[C@H](C(=O)O)N2C(=O)c3ccc(C(=O)O)cc3C2=O)c2ccccc21	nt	0%	nt	nt
COc1ccc2[nH]c3c(N4CCN(Cc5ccc6c(c5)OCO6)CC4)ncnc3c2c1	11%	2%	40µM*	-17
CCN(C(=O)Cn1c(=O)n(Cc2ccc3c(c2)OCO3)c(=O)c2ccc(C(=O)NC3CCCCC3)cc21)c1cccc(C)c1	nt	2%	nt	nt
N#C/C(=C\c1cccs1)C(=O)c1ccccc1Cl	-3%	0%	-1%	-61*
CCC(=O)c1ccc(OCC(O)Cn2c(C)nc3ccccc32)cc1 (configuration not stated)	28µM*	3%	-39%	-16
COc1ccc(/C=N\NC(=O)c2ccccc2OC)cc1COc1c(F)c(F)c(F)c(F)c1F	-6%[15.4 µM]	-2%	40µM*	-19
Cc1cc(N2CCN(C(c3ccccc3)c3ccccc3)CC2)n2ncnc2n1	0%	3%	-11%	?
Cc1ccc2nc(Cl)c(/C=N/NC(=O)[C@H]3C[C@@H]3c3ccccc3)cc2c1	-1%[15.4 µM]	2%	2%	13
Cc1ccc(S(=O)(=O)NCCc2nnc3ccc(SCc4ccc(F)cc4)nn23)cc1	nt	0%	nt	6
C=CCc1cc(Cl)ccc1OCCNCCN1CCOCC1	18%[15.4 µM]	-1%	-21%	-21
COc1ccccc1CN1CCC(CNC(=O)c2cnn(-c3ccc(Cl)cc3)c2C2CCN(C(=O)OC(C)(C)C)CC2)CC1	nt	4%	nt	-61*
CCCC(=O)Nc1nc(C)c(C(C)=O)s1	?	18µM*	13%	9
Cc1ccccc1-c1nc(CS(=O)(=O)CC(=O)NC2CC2)c(C)o1	4%	0%	1%	-78*
COC(=O)CCCCC(CCSS/C(CCO)=C(\C)N(C=O)Cc1cnc(C)nc1N)SC(C)=O (configuration not stated)	nt	nt	nt	2
O=C(CSc1nc(-c2ccc(F)cc2)[nH]c1-c1ccc(F)cc1)Nc1ccc2c(c1)OCO2	nt	2%	nt	-60*
COc1ccc(N2CCN(C(=O)C3CCN(c4nc5ccc(C)cc5[nH]4)CC3)CC2)cc1	nt	-1%	nt	-25
CC1=C(C)C(=O)C(C(CCCCCC(=O)O)c2ccccc2)=C(C)C1=O (configuration not stated)	nt	nt	nt	-21
Cc1ccccc1OCC(O)CNC1CCC(NCC(O)COc2ccccc2C)CC1 (configuration not stated)	0%	0%	-7%	-101*
O=[N+]([O-])c1c(Nc2ccc(O)cc2)cc(Cl)c2nonc12	-25%	6%	7.9µM*	?
O=C(COC(=O)CNC(=O)c1ccc(Cl)cc1Cl)NC1CCCCCCC1	-4%[15.4 µM]	0%	8%	-61*
Brc1ccc(CSc2ncn[nH]2)cc1	-2%	0%	32µM*	6
CN(c1ccccc1)S(=O)(=O)c1cccc(C(=O)Nc2nccs2)c1	-5%	-1%	-1%	-7
CCOC(=O)c1cccc(NC(=O)CCc2c(C)nn(-c3ccc(N4CCCCC4)nn3)c2C)c1	nt	1%	nt	12
SMILES	gsp agonist	RXFP1 agonist	gsp antagonist	RXFP1 antag
Cc1ccc(CNC(=O)C(CC(C)C)NS(=O)(=O)c2ccc3c(c2)oc(=O)n3C)cc1 (configuration not stated)	nt	0%	nt	nt
Cc1ccc(-n2c(=O)c3cccnc3n2CC(=O)NCc2ccc(Cl)cc2)cc1	nt	9%	nt	nt
N=C(N)SCc1cn(-c2ccccc2)nc1-c1ccc(Br)cc1	0%[15.4 µM]	0%	nt	-79*
CCOc1ccc(OCCOc2ccc(/C=C/C(=O)O)cc2OCC)cc1	25%[15.4 µM]	2%	20µM*	-4
O=C(CSc1ncnc2c1oc1ccccc12)c1cccs1	?	22µM*	-2%	1
Cc1nc2ccn(Cc3ccco3)c(=O)c2cc1C(=O)NCc1ccc(Cl)cc1	nt	1%	nt	-7
CCN(CC(=O)Nc1ccccc1C(F)(F)F)C(=O)CN1C(=O)NC2(CCCC2)C1=O	-15%[15.4 µM]	1%	6%	-60*
N#Cc1c(NC(=O)CSc2nnc(-c3ccccc3)o2)sc2c1CCCC2	1%	3%	22µM*	7
CCC1Oc2ccc(Cl)cc2N(CC(=O)NCCc2ccc(Cl)cc2)C1=O (configuration not stated)	nt	1%	nt	-7
CCOCCn1ccc2c(OCC(=O)Nc3cc(OC)ccc3OC)cccc2c1=O	9%[15.4 µM]	2%	16µM*	-2
CCc1ccccc1N(C(=O)c1snc(C(N)=O)c1N)C(C(=O)NCC1CCCO1)c1ccc(N(C)C)cc1 (configuration not stated)	-16%[15.4 µM]	?	nt	-24
O=C(O)c1ccccc1NS(=O)(=O)c1ccc(N/N=C/c2ccc(O)c(O)c2)c([N+](=O)[O-])c1	-16%	nt	-10%	-23
Cc1nn(CCCC(=O)NCc2ccccc2)c(=O)c2nccn12	?	28µM*	9%	20
Cc1cc(SCC(=O)Nc2ccccc2)nc(C)n1	-4%	1%	4%[15.4 µM]	-6
CC1CCN(c2nnc(-c3cccs3)c3ccccc23)CC1	-49%	2%	?	-30
O=C(NCc1ccccc1)c1ccc2c(=O)n(CCCN3CCCC3=O)c(=S)[nH]c2c1	27%	2%	-13%	-74*
Cc1ccc(-c2nn(-c3ccccc3)cc2/C=N/O)cc1	-4%	6%	11%	-64*
CCc1ccc(NC(=O)CCC(=O)c2ccccc2)cc1	-5%	-3%	35µM*	3
CC(C)N(Cc1ccccc1)C(=O)COC(=O)c1cnc(Cl)c(Cl)c1	9%	nt	-27%	-72*
CCC(=O)Nc1cccc(NC(=O)CSc2nc3c(c(=O)n(C)c(=O)n3C)n2C)c1	26%[15.4 µM]	?	4%	15
O=C(c1ccc2c(c1)N(Cc1ccccc1Cl)C(=O)c1ccccc1S2)N1CCCC1	nt	-4%	nt	-68*
CC1C(=O)N2CCCc3cc(S(=O)(=O)NCCc4ccccc4)cc1c32 (configuration not stated)	?	2%	-2%	-12
Cc1ccc(CN(C)c2nc(-c3cccnc3)nc3ccccc23)o1	-23%[15.4 µM]	3%	-6%	-27
CCOc1ccc(C2C(=O)N(C3CCCCCC3)CC(=O)N2Cc2ccccc2)cc1OC (configuration not stated)	nt	1%	nt	16
O=C(CCCn1c(=S)[nH]c2cc3c(cc2c1=O)OCO3)N1CCN(c2ccc(Cl)cc2)CC1	-30%	2%	-9%	-116*
CCN1CCN(c2ccc(S(=O)(=O)N3CCOCC3)cc2NC(=O)c2cccc([N+](=O)[O-])c2)CC1	25µM*	nt	9%	-4
CCc1ccccc1N(C(=O)c1snc(C(N)=O)c1N)C(C(=O)NCC1CCCO1)c1ccc(C)o1 (configuration not stated)	-1%[15.4 µM]	1%	-6%	-119*
Cc1ccc2[nH]cc(C(c3ccccc3)c3ccc(C)s3)c2c1 (configuration not stated)	nt	1%	nt	?

High-throughput results from PubChem BioAssay.
